Assay results published in PubChem BioAssay (NCI).
The panel holds about 79,000 compounds, 15% with a hit somewhere; the sample as a whole holds those more often. A number with no mark means an inactive call. The source made the active and inactive calls. Rule as the data show it: active = growth inhibition above about 70%; inactive = the rest.

Assay: NCI Yeast Anticancer Drug Screen. Data for the rad18 strain (AID 177)
Conditions: S. cerevisiae rad18 mutant growth inhibition, hits give high values
Experimental: Growth inhibition of yeast strains with defined genetic alterations is measured as a screen for potential anti-cancer activity. Selected strains with alterations in DNA damage repair or cell cycle control were exposed to compounds and growth inhibition was measured relative to vehicle treated controls. The strain used in this assay is rad18

Structure (SMILES) | growth inhibition (at 1.2 µM) [%] | growth inhibition (at 3.7 µM) | growth inhibition (at 11.0 µM) | growth inhibition (at 33.0 µM) | growth inhibition (at 100.0 µM)
Cc1sc2ccc3ccccc3c2[n+]1C | 0 | 4% | 2% | -1% | 87% (active)
CCCOC(=O)C(F)C(Br)C(=O)OCCC (stereo not given) | 59 | 93% (active) | 97% (active) | 96% (active) | 98% (active)
NCCNCCNc1ccc(NCCNCCN)c2c1C(=O)c1c(O)ccc(O)c1C2=O | 4 | 2% | 9% | 22% | 48%
N#CNC(N)=Nc1cc2ccccc2c2ccccc12 | 21 | 34% | 78% (active) | 94% (active) | 92% (active)
CCCCCCN(CCCCCC)CC(O)c1ccnc2ccc(OC)cc12 (stereo not given) | -5 | -7% | -7% | -13% | 35%
Cc1c2cccc(Sc3ccccc3)c2c2c3c(cccc13)[S+](c1ccccc1)C2 (stereo not given) | 28 | 65% | 97% (active) | 95% (active) | 83% (active)
CCN(CC)CCNc1ccc2ncn3c4cc(OC)c(OC)c(=O)c4c(O)c1c23 | -4 | -1% | 5% | -7% | 1%
CS(=O)(=O)OCCN(CCOS(C)(=O)=O)c1ccc(C=Nc2ccc(-c3csc(COc4ccccc4)n3)cc2)cc1 | 15 | 61% | 84% (active) | 95% (active) | 91% (active)
